Percent response vs DMSO data for five molecules are collected here from PubChem BioAssay AID2025 (NMMLSC, 2009).

Structures are written as SMILES. Among all 330,000 compounds or so, about 980 (0.3%) were called active. Shown is part of a subset that was picked to be rich in actives. Unmarked numbers belong to inactive results.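 How the source made its calls: active means percent response vs DMSO below 50%; inconclusive means fewer than 70 events counted for the yeast strain; inactive means the rest.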

The assay is described as follows: RPL19A-GFP expression modulators in yeast, primary screen, cell-based, S. cerevisiae, multiplex flow cytometry, MLPCN (AID 2025).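 Further: median channel GFP fluorescence of the barcoded RPL19A-GFP strain; ratio of sample median GFP to plate DMSO average so 100% = DMSO; lower means less RPL19A-GFP as with rapamycin TOR inhibition.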 The settings on record: S. cerevisiae RPL19A-GFP strain, 3 h, at 10 µM, active compounds read low.
For `C/C(CCc1c[nH]c2ccccc12)=N\O`, the percent response vs DMSO was 100%.

Take `NCCc1c[nH]c2ccc(O)cc12`: the percent response vs DMSO is 32.1% [may fluoresce violet] (active).

With `OC1/C(=C/c2ccc(C(F)(F)F)cc2)N2CCC1CC2` (stereo not given), the percent response vs DMSO is 97.2%.

Take `Cc1cccc2c(CCN)c[nH]c12`: the percent response vs DMSO is 101%.

Regarding `OCC#CC[N+]1(CC#Cc2ccccc2)CCCC1`, the percent response vs DMSO was 99.6%.
